HT1080 IDH1KD tx: HT-1080 IDH1 knockdown cell toxicity (counter line) | HT-1080 IDH1 knockdown viability, ATP luminescence, 48 h | Potency, µM (titrated, usually from 46.1 µM), without a hit: at the highest dose activity, negative = toxicity, actives largely listed as cytotoxic | 360,000 tested, 2% active;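 also: potency is read from the fitted curve at half-maximal effect; 0% = DMSO wells and -100% = cell-free medium wells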
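In this qHTS, HT-1080 cells depleted of IDH1 are exposed for 48 h at 37 °C to compound titrations. Toxicity is scored from CellTiter-Glo luminescence, with DMSO as full viability and medium alone as none.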
IL-1B inflam inh: blocks inflammasome-driven IL-1 beta release; THP-1 LPS/ATP IL-1B secretion, AlphaLISA, 16 h; stronger effect = lower value; activity change, % at 57.5 µM; 360,000 tested, 4.7% active; AID 743279; in the data active = activity change below about -50%; inconclusive = mostly about -30% to -49%
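Secreted IL-1B measured by AlphaLISA bead assay after 16 h compound exposure of THP-1 cells; compounds (final up to 57.5 uM) added 1 h before LPS (250 ng/mL) and ATP (1.25 mM) stimulation; lower signal means less secretion.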
DT40 TDP1 CPT: DT40-hTDP1 cell growth loss with CPT | chicken DT40 Tdp1-/-;hTDP1 cells + 20 nM CPT, ATP luminescence, 48 h | Potency, µM (titrated, usually from 46.2 µM), inactives show at the top dose activity change, negative = growth inhibition, usual class: inhibitors | 420,000 tested, 12% active; also: potency is read from the fitted curve at half-maximal effect; nearly all actives have a fitted effect of over 55% in size
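Chicken DT40 Tdp1-/- cells stably complemented with human TDP1 were seeded at 400 cells/well in medium containing 20 nM camptothecin, exposed to pin-transferred compounds, and grown at 37 °C for at least 48 hr. Viability was read as ATP luminescence.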
HT1080NT lethal: kills 2HG-producing HT-1080-NT fibrosarcoma cells. HT-1080-NT fibrosarcoma viability, CellTiter-Glo ATP luminescence, 48 h. Potency, µM (highest dose often 46.1 µM), without a hit: at the highest dose activity, negative = less viability, hits mostly cytotoxic. 360,000 tested, 1.6% active. AID 686970;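 also: NT is the 2HG producing partner of a matched IDH1 knockdown line; potency is read from the fitted curve at half-maximal effect; 0% = DMSO-treated cells and -100% = media-only wells without cells; nearly all actives have a fitted effect of over 55% in size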
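Fibrosarcoma NT cells, 750 per well in 5% FBS RPMI, were exposed to compound for 48 hours. Viability: CellTiter-Glo luminescence.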
DT40 TDP1 no CPT: qHTS for Inhibitors of human tyrosyl-DNA phosphodiesterase 1 (TDP1): qHTS in cells in absence of CPT; DT40 Tdp1-/- hTDP1 cells, no CPT, ATP luminescence, 48 h; Potency, µM (series often up to 46.2 µM), for the others: top-dose activity change, negative = growth inhibition, hits mostly inhibitors; 420,000 tested, 15% active; also: potency is read from the fitted curve at half-maximal effect; nearly all actives have a fitted effect of over 55% in size
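DT40 Tdp1-/-;hTDP1 cells, no CPT (DMSO vehicle only), 400 cells/well; compounds pin-transferred; ≥48 hr, 37 °C; CellTiter-Glo 30 min RT dark, luminescence read.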
* = called active by the depositor; i = inactive; ? = inconclusive; / = no result shown; [ ] = another dose, or the depositor's remark. Sampled rows, rich in hits. Any-hit rate of the full collection: about 19%. Unless noted, calls follow the shape of the dose curve; as a rule, active = well fitted curve in the direction sought with a large enough effect; inconclusive = small, poorly fitted or top-dose-only effect, or another doubt; inactive = no such curve, though single readings can be large; an effect the other way counts as inactive or inconclusive. Unless noted, % is scaled to controls: 0 for no effect and ±100 for the full control effect.

SMILES	HT1080 IDH1KD tx	IL-1B inflam inh	DT40 TDP1 CPT	HT1080NT lethal	DT40 TDP1 no CPT
O=C1C(=Cc2ccco2)CCC1=Cc1ccco1	3%	-51*	23µM*	1%	16µM*
CN(C(=O)c1cccc(NC(=O)Cc2cccc(NC(=O)C3CCCN(C(=O)c4ccccc4)C3)c2)c1)C1CCC1 (stereo not given)	6%	0	?	4%	?
COC(=O)c1cnn2c(C)c(Cc3cccc(F)c3)c(C)nc12	-13%	40	?	-1%	?
O=C(Cc1cccs1)Nc1ccc(-c2nnc(-c3ccccc3)o2)cc1	23%	0	-21%	5%	-30%
Clc1ccc2nc(-c3ccccc3)[nH]c2c1	/	/	30µM*	/	27µM*
CCCN1CNc2c(c(=O)[nH]c(=S)n2CCc2ccc(Cl)cc2Cl)C1	-7%	/	?	-4%	13µM*
COc1ccc(/C=C2\SC(=S)N(CCC(=O)N3CCCCC3)C2=O)cc1	9%	-6	?	1%	?
O=C1/C(=C/c2cccc(Cl)c2)SC(=S)N1CCC(=O)N1CCCCC1CCO (stereo not given)	0%	?	?	-12%	?
CCc1nc2c(OCC3COc4ccccc4O3)cccn2c1N(C)C(=O)c1ccccc1F (stereo not given)	9%	21	21µM*	?	21µM*
CCCCN(C)C(=O)c1nc2ccccn2c1CN1CCN(C/C=C/c2ccccc2)CC1	4%	1	?	-6%	26µM*
O=C(COc1ccc(Cl)cc1)N(Cc1ccco1)c1ccccn1	/	/	-14%	/	-29%
CCC(CC)c1nnc(NC(=O)c2cc(-c3ccccc3)nc3ccccc23)s1	22%	1	7%	12%	-5%
O=C(NC(=S)NCc1cccnc1)c1cc(Br)ccc1Cl	-1%	-17	-12%	-1%	-14%
COc1cc(NC(=O)C(Cc2ccccc2)NS(=O)(=O)c2cccc3nsnc23)cc(OC)c1 (stereo not given)	/	/	16µM*	/	16µM*
Cc1c(Cl)cccc1NC(=O)CC(c1cccs1)N1Cc2ccccc2C1=O (stereo not given)	/	/	16µM*	/	?
COc1ccc(OC)c(NC(=O)CN(c2ccc(C)cc2)S(=O)(=O)c2c(C)noc2C)c1	-11%	0	?	-21%	?
COC(=O)c1ccc(C(=O)N2CCCC(Nc3ccc(C(C)C)cc3)C2)cc1 (stereo not given)	-2%	41	-25%	11%	-20%
Cc1ccc(C(=O)Nc2cc3c(cc2N2CCCCC2)n(C)c(=O)n3C)cc1	21%	60	-29%	14%	1%
CCOC(=O)C1CCN(C(=O)c2ccc(C)c(NC(=O)c3nsc4ccccc34)c2)CC1	/	/	?	/	23µM*
O=C(C[N+]12CCCc3cccc(c31)CCC2)c1ccccc1	/	/	?	/	10µM*
CCN1CCN(CCCNC(=O)c2cnn(-c3ccc(OC)cc3)c2C2CCN(C(=O)OC(C)(C)C)CC2)CC1	/	/	-25%	/	-21%
O=C1c2ccc([N+](=O)[O-])cc2NC(c2ccco2)N1/N=C/c1ccco1 (stereo not given)	-13%	-21	-26%	-9%	18µM*
COc1ccc(-n2ncc(C(=O)N3CCN(c4ccccn4)CC3)c2C2CCN(C(=O)OC(C)(C)C)CC2)cc1	/	/	?	/	21µM*
COc1cccc(Nc2nc(C(N)c3ccccc3)cs2)n1 (stereo not given)	?	-71*	9.2µM*	?	12µM*
COc1ccc(OC)c(C(c2nnnn2C2CCCC2)N2CCN(c3ccccc3)CC2)c1 (stereo not given)	-6%	-17	?	-3%	21µM*
SMILES	HT1080 IDH1KD tx	IL-1B inflam inh	DT40 TDP1 CPT	HT1080NT lethal	DT40 TDP1 no CPT
Cc1cc(Br)ccc1NC(=O)CN(C)Cc1cccs1	10%	-16	-25%	15%	?
CCOC(=O)Cc1csc(NC(=O)c2cccc(OC)c2)n1	0%	0	-29%	5%	?
CCC(=O)Nc1cc2c3c(c1)CCC(=O)N3CCC2	0%	11	22%	0%	-22%
CCOC(=O)c1c(C)c(C(=O)Nc2cc(F)ccc2F)c(C)n1C	?	0	18µM*	-28%	10µM*
CCCN1CNc2c(c(=O)[nH]c(=S)n2CCc2ccc(OC)cc2OC)C1	8%	/	?	0%	13µM*
C[C@@H]1C[C@H]2[C@@H]3CCC4=CC(=O)C=C[C@]4(C)[C@@]3(Cl)[C@@H](O)C[C@]2(C)[C@@]1(OC(=O)c1ccco1)C(=O)CCl	?	-89*	16µM*	16µM*	12µM*
CN(CC(=O)Nc1ccc(F)cc1)C(=O)c1cccc(S(=O)(=O)N2CCN(c3ccccc3)CC2)c1	-14%	i	16µM*	-1%	21µM*
COc1ccc2[nH]cc(CCNc3ncncc3-c3ccccc3OC)c2c1	/	/	-95%	/	?
O=c1[nH]c(-c2ccccn2)nc(C(F)(F)F)c1Br	?	48	6.5µM*	?	4.6µM*
Nc1nc(NCCCN2CCOCC2)nc(Nc2cccc(F)c2)c1[N+](=O)[O-]	?	-5	?	?	?
C[N+](C)(CC#Cc1ccccc1)CC(=O)c1ccc(Cl)cc1	?	?	?	-1%	?
CC(=O)c1ccc(NC(=S)NC(=O)/C=C/c2ccco2)cc1	-3%	-1	-10%	-5%	?
Fc1ccc(-n2ncc3c(Nc4ccc5c(c4)OCCO5)ncnc32)cc1	/	/	13µM*	/	29µM*
Cc1cnc(SCc2ccccn2)nc1C1CCCN(C(=O)c2ccc3[nH]c(C)c(C)c3c2)C1 (stereo not given)	/	/	-1%[9.04 µM]	/	?
O=C(NC(=S)NCCN1CCOCC1)c1cccc(Cl)c1	?	4	1%	25µM*	1%
CCOc1ccc(OCC(=O)Nc2cccc(S(=O)(=O)NC3=NCCC3)c2)cc1	-23%	37	-24%	-13%	?
CCOC(=O)CNC(=O)C1CCN(S(=O)(=O)c2ccc(-c3nn[nH]n3)cc2)CC1	-1%	7	-16%	16%	-8%
NC(=O)c1nsc(C(=O)N(c2ccccc2)C(C(=O)NCC2CCCO2)c2cccs2)c1N (stereo not given)	13%	-9	23µM*	0%	15µM*
COc1cc2c(cc1OC)C(c1cc(OC)c(O)c(OC)c1)CC(=O)N2 (stereo not given)	/	/	16%	/	0%
Cc1nn(C(C)C(=O)NCCCc2ccccc2)c(=O)c2nn(-c3ccccc3)c(C)c12 (stereo not given)	-4%	-9	?	-10%	?
